Results reported in PubChem BioAssay (Tox21).
Records with an inconclusive call do not appear. Active and inactive are the calls of the source. Unless noted, calls come from the whole dose curve; as a rule, active = well fitted curve in the direction sought with a large enough effect in the repeat runs; inconclusive = weak or mixed curves; inactive = no such curve, though single readings can be large; an effect the other way counts as inactive or inconclusive.

Columns and labels:
[1] = biological target: Acetylcholinesterase (Homo sapiens) (UniProt P22303); test: Acetylcholinesterase (AChE) small molecule antagonists: enzyme-based qHTS assay (AID 1347397; calls by dose curve; note: nearly all actives have a fitted effect of over 55% in size; note: potency is the fitted concentration of half-maximal effect); conditions: Potency: AChE enzyme activity inhibition
Summary of the method: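 Human recombinant acetylcholinesterase; substrate acetylthiocholine; thiocholine quantified with DTNB (colorimetric). Compound preincubation 30 min RT; reaction 10 min RT.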

[2] = biological target: Acetylcholinesterase (Homo sapiens) (UniProt P22303); test: Acetylcholinesterase (AChE) small molecule antagonists: fluorescence cell-based qHTS assay (AID 1347398; calls by dose curve; note: nearly all actives have a fitted effect of over 50% in size; note: potency is the fitted concentration of half-maximal effect); conditions: Potency: AChE activity
Summary of the method: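 Thiocholine generated from acetylthiocholine by SH-SY5Y cell AChE is detected with Thiolite Green (Ex/Em 490/520 nm) after 40 min at room temperature, following 30 min compound pretreatment at 37 C.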

[3] = biological target: Acetylcholinesterase (Homo sapiens) (UniProt P22303); test: Acetylcholinesterase (AChE) small molecule antagonists: enzyme-based qHTS assay with human liver microsomes (AID 1347399; calls by dose curve; note: nearly all actives have a fitted effect of over 60% in size); conditions: Potency: qHTS inhibition
Summary of the method: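 Recombinant human AChE (50 mU/mL in the enzyme mix) and human liver microsomes (0.25 mg/mL final) were preincubated with compound and NADPH (0.25 mg/mL final) for 30 min at 37 C. Acetylthiocholine/DTNB was then added; thiocholine was read colorimetrically after 10 min at room temperature.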

[4] = biological target: Cytochrome P450 2D6 (Homo sapiens) (UniProt P10635); test: Cytochrome P450 Family 2 Subfamily D Member 6 (CYP2D6) small molecule antagonists: luciferase reporter qHTS assay (AID 1671196); note: nearly all actives have a fitted effect of over 50% in size; note: potency is the fitted concentration of half-maximal effect; for activity change, negative = inhibition: series mostly up to about 120 µM
Summary of the method: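 Read-out is luminescence from luciferin formed by CYP2D6 turnover of a proluciferin substrate, recorded as relative luminescence units. Reactions ran 1 h at room temperature after NADPH regeneration solution was added.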

[5] = biological target: Cytochrome P450 2C19 (Homo sapiens) (UniProt P33261); test: Cytochrome P450 Family 2 Subfamily C Member 19 (CYP2C19) small molecule antagonists: luciferase reporter qHTS assay (AID 1671197); note: nearly all actives have a fitted effect of over 65% in size; note: potency is the fitted concentration of half-maximal effect; for activity change, negative = inhibition: series mostly up to about 120 µM
Summary of the method: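 Light output is proportional to CYP2C19 activity: proluciferin substrate is converted to luciferin, then detected by a luciferin detection reagent that also stops the 1 h, 37C NADPH-driven reaction. Ketoconazole serves as positive control.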

[6] = biological target: Cytochrome P450 2C9 (Homo sapiens) (UniProt P11712); test: Cytochrome P450 Family 2 Subfamily C Member 9 (CYP2C9) small molecule antagonists: luciferase reporter qHTS assay (AID 1671198); note: nearly all actives have a fitted effect of over 50% in size; note: potency is the fitted concentration of half-maximal effect; for activity change, negative = inhibition: series mostly up to about 120 µM
Summary of the method: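 CYP2C9 activity was measured with a P450-Glo proluciferin substrate. Enzyme–substrate mix was held with compound for 10 min at room temperature, then NADPH regeneration solution was added for 1 h at 37C. Luciferin product was read as luminescence.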

[7] = biological target: Voltage-gated inwardly rectifying potassium channel KCNH2 (Homo sapiens) (UniProt Q12809); test: Human Ether-a-go-go-Related Gene (hERG) channel small molecule antagonists: fluorescence cell-based qHTS assay (AID 1671200); note: nearly all actives have a fitted effect of over 50% in size; note: potency is the fitted concentration of half-maximal effect;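 for activity change, negative = inhibition: hERG-expressing U2OS cells given a thallium stimulus after FluxOR II dye loading; series mostly up to about 77 µM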
Summary of the method: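 Kinetic two-minute fluorescence traces, sampled at 1 s, were collected following thallium stimulus of U2OS cells (1000 per well) that had been cultured overnight at 37 C and loaded with FluxOR II.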

[8] = biological target: Cytochrome P450 3A4 (Homo sapiens) (UniProt P08684); test: Cytochrome P450 Family 3 Subfamily A Member 4 (CYP3A4) small molecule antagonists: luciferase reporter qHTS assay (AID 1671201); note: nearly all actives have a fitted effect of over 50% in size; note: potency is the fitted concentration of half-maximal effect; for activity change, negative = inhibition: series mostly up to about 120 µM
Summary of the method: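 Proluciferin-to-luciferin conversion by CYP3A4, NADPH-regenerated, 1 h RT; luminescence read as RLU. Ketoconazole as control.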

[9] = biological target: Cytochrome P450 1A2 (Homo sapiens) (UniProt P05177); test: Cytochrome P450 Family 1 Subfamily A Member 2 (CYP1A2) small molecule antagonists: luciferase reporter qHTS assay (AID 1671199); note: nearly all actives have a fitted effect of over 50% in size; note: potency is the fitted concentration of half-maximal effect; for activity change, negative = inhibition: series mostly up to about 120 µM
Summary of the method: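 P450-Glo CYP1A2, 1536-well qHTS: enzyme/proluciferin substrate + cpd (DMSO), 10 min RT; NADPH regen, 1 h RT; detection reagent, 20 min; luminescence, RLU.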
% is set by controls: 0 for no effect and ±100 for the full control effect.

Cytochrome P450 3A4 (Homo sapiens), sequence (P08684 whole entry, looked up): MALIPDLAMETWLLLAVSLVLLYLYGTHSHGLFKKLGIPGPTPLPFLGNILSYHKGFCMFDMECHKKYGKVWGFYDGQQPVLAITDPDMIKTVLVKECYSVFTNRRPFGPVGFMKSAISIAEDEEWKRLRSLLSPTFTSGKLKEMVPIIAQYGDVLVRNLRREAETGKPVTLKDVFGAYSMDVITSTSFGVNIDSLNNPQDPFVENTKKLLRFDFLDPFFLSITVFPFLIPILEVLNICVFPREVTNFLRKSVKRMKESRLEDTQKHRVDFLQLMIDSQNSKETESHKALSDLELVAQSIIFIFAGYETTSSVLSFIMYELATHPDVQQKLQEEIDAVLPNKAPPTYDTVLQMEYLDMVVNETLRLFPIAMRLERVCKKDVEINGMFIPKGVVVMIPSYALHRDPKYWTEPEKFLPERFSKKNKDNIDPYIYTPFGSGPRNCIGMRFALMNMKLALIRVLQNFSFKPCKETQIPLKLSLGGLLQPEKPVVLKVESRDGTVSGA
Acetylcholinesterase (Homo sapiens), sequence (P22303 whole entry, looked up): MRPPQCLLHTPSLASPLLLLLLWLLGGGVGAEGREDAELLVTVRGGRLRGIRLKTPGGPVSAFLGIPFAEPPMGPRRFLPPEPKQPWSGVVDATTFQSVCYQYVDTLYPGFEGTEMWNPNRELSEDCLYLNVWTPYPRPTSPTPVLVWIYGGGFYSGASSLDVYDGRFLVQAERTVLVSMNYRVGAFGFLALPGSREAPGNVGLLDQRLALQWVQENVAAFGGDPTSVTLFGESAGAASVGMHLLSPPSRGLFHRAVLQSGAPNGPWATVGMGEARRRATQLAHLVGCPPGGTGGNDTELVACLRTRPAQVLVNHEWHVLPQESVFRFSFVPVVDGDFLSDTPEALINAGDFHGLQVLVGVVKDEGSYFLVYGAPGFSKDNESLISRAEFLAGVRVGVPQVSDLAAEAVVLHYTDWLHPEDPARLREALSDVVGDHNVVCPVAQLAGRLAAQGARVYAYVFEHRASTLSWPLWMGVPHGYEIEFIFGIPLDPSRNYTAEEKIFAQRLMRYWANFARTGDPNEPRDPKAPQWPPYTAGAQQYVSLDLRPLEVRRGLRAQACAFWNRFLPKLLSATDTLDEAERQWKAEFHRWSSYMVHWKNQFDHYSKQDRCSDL
Cytochrome P450 2C19 (Homo sapiens), sequence (P33261 whole entry, looked up): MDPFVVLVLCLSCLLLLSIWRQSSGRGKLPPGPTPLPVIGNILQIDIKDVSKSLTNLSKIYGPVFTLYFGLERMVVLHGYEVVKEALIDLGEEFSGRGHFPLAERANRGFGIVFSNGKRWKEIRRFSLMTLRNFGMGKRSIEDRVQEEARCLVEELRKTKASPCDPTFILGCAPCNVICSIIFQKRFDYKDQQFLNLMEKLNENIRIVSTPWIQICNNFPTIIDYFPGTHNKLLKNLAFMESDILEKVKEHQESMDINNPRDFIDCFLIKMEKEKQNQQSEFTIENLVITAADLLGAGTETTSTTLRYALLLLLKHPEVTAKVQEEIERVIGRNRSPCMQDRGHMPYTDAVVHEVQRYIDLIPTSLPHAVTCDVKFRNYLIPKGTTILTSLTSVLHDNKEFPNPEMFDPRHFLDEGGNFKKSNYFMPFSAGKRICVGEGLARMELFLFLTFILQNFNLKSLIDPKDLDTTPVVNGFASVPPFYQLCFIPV
Cytochrome P450 1A2 (Homo sapiens), sequence (P05177 whole entry, looked up): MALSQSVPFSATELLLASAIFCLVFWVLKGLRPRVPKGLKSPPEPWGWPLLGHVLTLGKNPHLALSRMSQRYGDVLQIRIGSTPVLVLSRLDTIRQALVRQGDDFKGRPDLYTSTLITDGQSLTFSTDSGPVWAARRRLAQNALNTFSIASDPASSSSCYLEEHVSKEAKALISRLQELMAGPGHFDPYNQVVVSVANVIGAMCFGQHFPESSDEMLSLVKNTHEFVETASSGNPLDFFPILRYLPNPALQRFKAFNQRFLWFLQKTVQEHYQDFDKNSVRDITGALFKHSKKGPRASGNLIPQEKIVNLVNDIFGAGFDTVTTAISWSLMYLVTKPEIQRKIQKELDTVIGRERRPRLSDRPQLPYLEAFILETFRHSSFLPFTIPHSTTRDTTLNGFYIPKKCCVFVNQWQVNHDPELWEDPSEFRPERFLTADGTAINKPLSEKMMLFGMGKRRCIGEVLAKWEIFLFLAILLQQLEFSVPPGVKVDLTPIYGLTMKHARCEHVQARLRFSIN
Cytochrome P450 2D6 (Homo sapiens), sequence (P10635 whole entry, looked up): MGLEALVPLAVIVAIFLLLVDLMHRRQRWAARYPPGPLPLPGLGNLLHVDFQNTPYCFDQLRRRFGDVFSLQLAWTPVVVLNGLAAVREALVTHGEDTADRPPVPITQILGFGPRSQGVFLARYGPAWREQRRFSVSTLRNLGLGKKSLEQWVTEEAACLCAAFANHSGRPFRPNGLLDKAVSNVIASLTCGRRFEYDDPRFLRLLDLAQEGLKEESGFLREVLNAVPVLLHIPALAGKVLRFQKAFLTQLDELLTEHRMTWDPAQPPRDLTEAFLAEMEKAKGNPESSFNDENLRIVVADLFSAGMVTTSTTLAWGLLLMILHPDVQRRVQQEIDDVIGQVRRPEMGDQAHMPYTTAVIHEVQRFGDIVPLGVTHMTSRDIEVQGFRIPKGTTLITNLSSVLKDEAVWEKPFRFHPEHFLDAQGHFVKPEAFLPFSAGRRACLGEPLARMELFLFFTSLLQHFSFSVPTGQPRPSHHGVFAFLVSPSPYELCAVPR
Voltage-gated inwardly rectifying potassium channel KCNH2 (Homo sapiens), sequence (Q12809 whole entry, looked up): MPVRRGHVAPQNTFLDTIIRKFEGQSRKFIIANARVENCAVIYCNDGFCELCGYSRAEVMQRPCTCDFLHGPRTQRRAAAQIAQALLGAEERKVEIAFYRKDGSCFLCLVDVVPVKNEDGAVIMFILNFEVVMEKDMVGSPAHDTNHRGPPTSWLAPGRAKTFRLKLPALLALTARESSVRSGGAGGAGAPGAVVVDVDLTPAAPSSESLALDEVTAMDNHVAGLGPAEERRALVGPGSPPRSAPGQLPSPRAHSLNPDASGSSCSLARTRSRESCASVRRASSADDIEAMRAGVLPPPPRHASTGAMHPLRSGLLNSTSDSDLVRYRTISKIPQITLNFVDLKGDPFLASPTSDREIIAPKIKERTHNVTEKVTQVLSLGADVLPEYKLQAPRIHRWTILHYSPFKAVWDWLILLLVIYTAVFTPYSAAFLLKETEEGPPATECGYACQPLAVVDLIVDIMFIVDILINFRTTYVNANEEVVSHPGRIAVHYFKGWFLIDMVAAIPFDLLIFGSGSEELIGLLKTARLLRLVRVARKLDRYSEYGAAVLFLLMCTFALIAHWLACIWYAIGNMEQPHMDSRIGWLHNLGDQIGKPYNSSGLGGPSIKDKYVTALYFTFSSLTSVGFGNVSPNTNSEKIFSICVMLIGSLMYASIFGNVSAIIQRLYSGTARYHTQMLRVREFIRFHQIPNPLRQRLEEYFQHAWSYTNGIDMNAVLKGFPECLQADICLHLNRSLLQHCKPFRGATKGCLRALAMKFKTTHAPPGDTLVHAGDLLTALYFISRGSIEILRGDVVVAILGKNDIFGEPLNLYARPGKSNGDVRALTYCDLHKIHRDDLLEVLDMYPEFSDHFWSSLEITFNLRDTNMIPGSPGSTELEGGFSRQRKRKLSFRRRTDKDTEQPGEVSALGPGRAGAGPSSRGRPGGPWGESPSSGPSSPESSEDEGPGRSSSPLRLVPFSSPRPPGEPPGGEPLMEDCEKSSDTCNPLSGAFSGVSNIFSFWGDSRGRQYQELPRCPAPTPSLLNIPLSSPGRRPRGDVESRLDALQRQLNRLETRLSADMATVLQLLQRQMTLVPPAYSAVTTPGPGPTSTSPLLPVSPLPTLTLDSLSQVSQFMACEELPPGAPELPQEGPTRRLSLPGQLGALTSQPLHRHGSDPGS
Cytochrome P450 2C9 (Homo sapiens), sequence (P11712 whole entry, looked up): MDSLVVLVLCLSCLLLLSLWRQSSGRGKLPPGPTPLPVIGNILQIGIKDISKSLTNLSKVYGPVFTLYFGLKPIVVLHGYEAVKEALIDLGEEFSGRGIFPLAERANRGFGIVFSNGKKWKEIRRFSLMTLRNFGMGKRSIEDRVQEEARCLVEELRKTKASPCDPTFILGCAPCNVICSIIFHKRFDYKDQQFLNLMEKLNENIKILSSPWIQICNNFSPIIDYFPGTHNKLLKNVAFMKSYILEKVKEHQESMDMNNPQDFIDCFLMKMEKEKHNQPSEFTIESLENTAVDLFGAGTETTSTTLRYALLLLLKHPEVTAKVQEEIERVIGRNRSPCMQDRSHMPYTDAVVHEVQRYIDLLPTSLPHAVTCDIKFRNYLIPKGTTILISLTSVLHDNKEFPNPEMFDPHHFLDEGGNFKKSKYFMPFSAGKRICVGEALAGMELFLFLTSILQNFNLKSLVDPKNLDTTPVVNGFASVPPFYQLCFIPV

COC(=O)C(C)N(C(=O)c1ccco1)c1c(C)cccc1C (centres undefined)
active: Potency [5] 11.2 µM | Potency [6] 31.7 µM
inactive: Potency [1] | Potency [2] | Potency [3] | Potency [4] | Potency [7] | Potency [8]

CC(=O)[O][Sn]([c]1ccccc1)([c]1ccccc1)[c]1ccccc1
active: Potency [4] 0.2 µM | Potency [5] 5.03 µM | Potency [6] 0.894 µM | Potency [7] 1.1 µM | Potency [8] 12.6 µM
inactive: Potency [1] | Potency [2] | Potency [3]

CNC(C)(C)Cc1ccccc1
inactive: Potency [1] | Potency [2] | Potency [3] | Potency [5] | Potency [6] | Potency [9] | Potency [7] | Potency [8]
active: Potency [4] 9.77 µM

CC(Cl)CCl (centres undefined)
active: Potency [5] 70.8 µM
inactive: Potency [1] | Potency [2] | Potency [3] | Potency [4] | Potency [6] | Potency [7] | Potency [8]

C=CC(=O)[O][Sn]([CH2]CCC)([CH2]CCC)[CH2]CCC
active: Potency [4] 1.26 µM | Potency [5] 0.894 µM | Potency [6] 12.6 µM | Potency [7] 6.16 µM | Potency [8] 25.2 µM
inactive: Potency [1] | Potency [2] | Potency [3]

CCCCC(CC)COC(=O)OOC(C)(C)C (centres undefined)
inactive: Potency [1] | Potency [2] | Potency [3] | Potency [4] | Potency [5] | Potency [6] | Potency [7] | Potency [8]

COCCC#N
inactive: Potency [1] | Potency [2] | Potency [3] | Potency [4] | Potency [5] | Potency [6] | Potency [9] | Potency [7] | Potency [8]

C#CCO
inactive: Potency [1] | Potency [2] | Potency [3] | Potency [4] | Potency [5] | Potency [6] | Potency [7] | Potency [8]

Cc1c([N+](=O)[O-])c(C)c([N+](=O)[O-])c(C(C)(C)C)c1[N+](=O)[O-]
inactive: Potency [1] | Potency [2] | Potency [3] | Potency [4] | Potency [5] | Potency [6] | Potency [8]
active: Potency [9] 5.03 µM

c1cc[n+]2c(c1)-c1cccc[n+]1CC2
inactive: Potency [1] | Potency [2] | Potency [3] | Potency [6] | Potency [7]
active: Potency [4] 7.76 µM | Potency [5] 9.77 µM

C=CCOC(=O)c1ccccc1N
active: Potency [4] 63.7 µM | Potency [5] 25.4 µM | Potency [6] 35.8 µM | Potency [9] 7.15 µM | Potency [8] 40.2 µM
inactive: Potency [1] | Potency [2] | Potency [3] | Potency [7]

Clc1c(Cl)c(Cl)c(Cl)c(Cl)c1Cl
inactive: activity change, negative = inhibition [1] -1.5% [at 10.5 µM] | activity change, negative = inhibition [2] 3.1% [at 10.5 µM] | activity change, negative = inhibition [3] 0% [at 10.5 µM] | activity change, negative = inhibition [4] -7.24% [at 10.5 µM] | activity change, negative = inhibition [5] 17.2% [at 10.5 µM] | activity change, negative = inhibition [6] -2.13% [at 10.5 µM] | activity change, negative = inhibition [7] 10.1% [at 6.97 µM] | activity change, negative = inhibition [8] 4.21% [at 10.5 µM]

CC[N+]1(CC)CCC(OC(=O)C(O)(c2ccccc2)c2ccccc2)C1 (centres undefined)
inactive: Potency [1] | Potency [2] | Potency [3] | Potency [5] | Potency [6] | Potency [7] | Potency [8]
active: Potency [4] 8.71 µM

O=C(NC(=O)c1c(F)cccc1F)Nc1ccc(Oc2ccc(C(F)(F)F)cc2Cl)cc1F
active: Potency [6] 25.2 µM | Potency [7] 34.7 µM
inactive: Potency [1] | Potency [2] | Potency [3] | Potency [4] | Potency [5] | Potency [9] | Potency [8]

O=[N+]([O-])c1ccccc1-c1ccccc1
active: Potency [5] 35.6 µM | Potency [6] 25.2 µM
inactive: Potency [1] | Potency [2] | Potency [3] | Potency [4] | Potency [7] | Potency [8]

O=C(NC(=O)c1ccccc1Cl)Nc1ccc(OC(F)(F)F)cc1
inactive: Potency [1] | Potency [2] | Potency [3] | Potency [4] | Potency [5] | Potency [6] | Potency [7] | Potency [8]

C=C(C)C(=O)[O][Sn]([CH2]CCC)([CH2]CCC)[CH2]CCC
inactive: Potency [1] | Potency [2] | Potency [3]
active: Potency [4] 2.24 µM | Potency [5] 0.71 µM | Potency [6] 11.2 µM | Potency [7] 4.9 µM | Potency [8] 22.4 µM

Cc1c([N+](=O)[O-])cc2c(c1[N+](=O)[O-])C(C)(C)CC2(C)C
inactive: Potency [1] | Potency [2] | Potency [3] | Potency [4] | Potency [5] | Potency [8]

O=S(=O)(O)F
inactive: Potency [1] | Potency [2] | Potency [3] | Potency [4] | Potency [6] | Potency [9] | Potency [7] | Potency [8]

Cc1cc2c3c(c1)C(c1ccccc1)=N[C@@H](NC(=O)c1ccncc1)C(=O)N3CC2
active: Potency [4] 39.9 µM | Potency [5] 25.2 µM | Potency [6] 31.7 µM | Potency [8] 1.12 µM
inactive: Potency [1] | Potency [2] | Potency [3]

CCN1CCC2(CC1)COc1cc3c(cc12)N(C(=O)c1ccc(-c2ccc(-c4nnc(C)o4)cc2C)cc1)CC3
inactive: Potency [3] | Potency [9] | Potency [7] | Potency [8]
active: Potency [1] 32.8 µM | Potency [2] 10.4 µM | Potency [4] 32.8 µM | Potency [5] 23.2 µM

CCN(CC)Cc1nccn1-c1ccc([N+](=O)[O-])cc1C(=O)c1ccccc1Cl
active: Potency [4] 3.09 µM | Potency [7] 5.35 µM
inactive: Potency [1] | Potency [2] | Potency [3] | Potency [6]
